Experimental findings from PubChem BioAssay (EPA / NIEHS) are described below.

Active and inactive are the calls of the source. How the source made its calls: active means hit-call score of the fitted dose curve at least 0.9, where 1 is the maximum; inactive means score below 0.9.

The target in test [1] is CCAAT/enhancer-binding protein beta (Homo sapiens) (UniProt P17676). Briefly: ATG_C_EBP_CIS: Attagene CIS-FACTORIAL HepG2 Assay for human CCAAT/Enhancer Binding Protein (C/EBP) beta (AID 2282927). The note with it: HepG2 Attagene cis-factorial transcription factor reporter; actives raise or lower the signal. The essentials:
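HepG2 transiently transfected with multiplexed reporter units under cis-regulatory promoters reporting endogenous C/EBPb activity. After 24 h exposure, reporter mRNA assayed by RT-PCR, fluorescent labelling, HpaI digestion and capillary electrophoresis; bidirectional fitting versus DMSO.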

Test [2] in a line: ATG_CMV_CIS: Attagene CIS-FACTORIAL HepG2 Assay for human CMV (Internal Marker) (AID 2282928).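 Further: endpoint acts as a background internal control marker rather than a target.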 The note with it: HepG2 CMV promoter reporter, transcription factor profiling; actives raise or lower the signal. Summed up:
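CMV internal-marker background readout in transiently transfected HepG2 cells bearing cis-regulated reporter units. Reporter mRNA is measured 24 h after dosing by RT-PCR and capillary electrophoresis, with bidirectional fitting against DMSO.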

The nature of test [3]: ATG_DR4_LXR_CIS: Attagene CIS-FACTORIAL HepG2 Assay for human Liver X Receptor (LXR), DR4 submotif (AID 2282929). Conditions: HepG2 Attagene DR4 cis-reporter, mRNA transcription; actives raise or lower the signal. Summed up:
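Endogenous factor activity at a DR4 cis-element is read as reporter mRNA in transiently transfected HepG2 cells. Exposure lasts 24 h; transcripts are amplified, fluorescently labelled and sized by capillary electrophoresis, with DMSO as baseline.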

Test [4] has as its target Aryl hydrocarbon receptor (Homo sapiens) (UniProt P35869). The test can be described thus: ATG_Ahr_CIS: Attagene CIS-FACTORIAL HepG2 Assay for human Aryl Hydrocarbon Receptor (Ahr) (AID 2282930). Conditions: HepG2 AhR cis-factorial reporter transcription; actives raise or lower the signal. The essentials: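 HepG2 cells transiently transfected with cis-element-driven multiplexed reporter units; endogenous AhR activity read as reporter mRNA 24 h after dosing, via RT-PCR, 6-FAM labelling, HpaI digestion and capillary electrophoresis. Bidirectional fit relative to DMSO.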

A short description of test [5]: ATG_AP_1_CIS: Attagene CIS-FACTORIAL HepG2 Assay for human Activator Protein 1 (AP-1) (AID 2282931). Conditions: HepG2 Attagene cis-factorial AP-1 reporter mRNA; actives raise or lower the signal. The essentials:
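Fluorescence of labelled PCR fragments separated by capillary electrophoresis gives reporter mRNA levels. HepG2 with transfected cis-regulated reporter units, 24 h exposure; DMSO serves as baseline for bidirectional curve fits.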

Test [6] is described as follows: ATG_AP_2_CIS: Attagene CIS-FACTORIAL HepG2 Assay for human Activator Protein 2 (AP-2) (AID 2282932). Conditions: HepG2 AP-2 cis-reporter, Attagene transcription factor profiling; actives raise or lower the signal. The essentials: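 HepG2 cells transiently transfected with cis-element reporter units and exposed for 24 h. Reporter mRNA measured by RT-PCR, FAM labelling, HpaI digestion and capillary electrophoresis. Changes in either direction fitted relative to DMSO.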

Test [7] is described as follows: ATG_BRE_CIS: Attagene CIS-FACTORIAL HepG2 Assay for human Bone Morphogenetic Protein (BMP) Response Element (BRE) (AID 2282933). Conditions: HepG2 BMP response element reporter, Attagene transcription factor profiling; actives raise or lower the signal. Summed up:
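Endogenous transcription factor activity at a BMP response element was monitored in transfected HepG2 cells 24 h after dosing. Fluorescent RT-PCR products were resolved by capillary electrophoresis, and activity was fitted in both directions versus DMSO.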

Test [8] deals with Retinoic acid receptor alpha (Homo sapiens) (UniProt P10276). Briefly: ATG_DR5_RAR_CIS: Attagene CIS-FACTORIAL HepG2 Assay for human Retinoic Acid Receptor Alpha (RARE), DR5 submotif (AID 2282934).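 On AC50: reporter responds to endogenous RAR alpha beta and gamma in HepG2 not RARA alone.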 Conditions: HepG2 Attagene cis-factorial RARE DR5 reporter, mRNA; actives raise or lower the signal. Summed up:
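HepG2 cells transiently transfected with multiplexed reporter units; DR5 cis-element drives reporter through endogenous transcription factors. After 24 h dosing, reporter mRNA quantified by RT-PCR, fluorescent labeling, HpaI digestion and capillary electrophoresis; bidirectional fitting versus DMSO.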

The target of test [9] is Transcription factor E2F1 (Homo sapiens) (UniProt Q01094). Briefly: ATG_E2F_CIS: Attagene CIS-FACTORIAL HepG2 Assay for human E2F Transcription Factor 1 (AID 2282935). The note with it: HepG2 Attagene cis-reporter, E2F reporter RNA transcripts; actives raise or lower the signal. The essentials: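 Endogenous E2F1 activity read through cis-promoter reporter units transfected into HepG2. After 24 h compound treatment, reporter mRNA measured by RT-PCR, HpaI digestion and capillary electrophoresis. Bidirectional fit versus DMSO.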

A short description of test [10]: ATG_E_Box_CIS: Attagene CIS-FACTORIAL HepG2 Assay for human Enhancer Box (E-box) (AID 2282936). The note with it: HepG2 E-box cis-reporter transcription, actives raise or lower the signal. Summed up: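 HepG2 cells transiently transfected with multiplexed cis-element reporter units, dosed 24 h; reporter mRNA quantified by RT-PCR, 6-FAM labelling, HpaI digestion and capillary electrophoresis. E-box (USF1) signal fitted bidirectionally vs DMSO.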

A short description of test [11]: ATG_M_61_CIS: Attagene CIS-FACTORIAL HepG2 Assay for M61 Transcription Factor (Internal Marker) (AID 2282937). The note with it: HepG2 Attagene CIS-FACTORIAL M61 internal marker reporter; actives raise or lower the signal. The essentials: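 This endpoint serves as an internal background control within a multiplexed HepG2 cis-reporter panel. Cells are exposed for 24 h; reporter mRNA is amplified, fluorescently labelled and sized by capillary electrophoresis, with DMSO as negative control.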

Test [12] can be described thus: ATG_EGR_CIS: Attagene CIS-FACTORIAL HepG2 Assay for human Early Growth Response 1 (EGR1) (AID 2282938). The note with it: HepG2 Attagene CIS-FACTORIAL EGR reporter mRNA; actives raise or lower the signal. Summed up:
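HepG2, transient MRTU transfection (cis promoters), 24 h compound. RNA → RT (oligo-dT) → PCR → 6-FAM labelling → HpaI cut → CE fluorescence. Bidirectional fit, DMSO baseline.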

Test [13] is described as follows: ATG_M_19_CIS: Attagene CIS-FACTORIAL HepG2 Assay for M19 Transcription Factor (Internal Marker) (AID 2282939). Conditions: HepG2 Attagene CIS-FACTORIAL M19 internal marker reporter; actives raise or lower the signal. The essentials: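 Background-control endpoint from a multiplexed HepG2 reporter panel. Cells carrying cis-regulated reporter constructs are treated 24 h, then reporter transcripts are amplified, fluorescently labelled and sized by capillary electrophoresis. DMSO defines baseline.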

Test [14] in a line: ATG_ERE_CIS: Attagene CIS-FACTORIAL HepG2 Assay for Estrogen Response Element (ERE) (AID 2282940). Conditions: HepG2 ERE cis-reporter, Attagene RNA transcript; actives raise or lower the signal. Summed up: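 Cells used were human hepatoma HepG2, transfected with multiple reporter transcription units under cis-regulatory promoters. Reporter mRNA, read 24 h post-dosing via fluorescent RT-PCR products on capillary electrophoresis, was fitted bidirectionally relative to DMSO.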

Test [15] in a line: ATG_Ets_CIS: Attagene CIS-FACTORIAL HepG2 Assay for human Erythroblast Transformation Specific (ETS) (AID 2282941). The note with it: HepG2 ETS cis-reporter transcription, actives raise or lower the signal. The essentials:
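HepG2 cells transfected with multiple cis-regulated reporter units measuring endogenous ETS-driven transcription, 24 h after dosing. Reporter mRNA quantified by RT-PCR with capillary electrophoresis; bidirectional fit relative to DMSO.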

A short description of test [16]: ATG_FoxO_CIS: Attagene CIS-FACTORIAL HepG2 Assay for human Forkhead box O (FoxO) (AID 2282943). The note with it: HepG2 Attagene cis-reporter, FoxO element, mRNA; actives raise or lower the signal. The essentials: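 HepG2 cells transiently transfected with cis-element-driven reporter units report endogenous FoxO activity. After 24 h chemical exposure, reporter mRNA quantified by RT-PCR, fluorescent labeling, HpaI digestion and capillary electrophoresis; bidirectional fit versus DMSO.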

Test [17] can be described thus: ATG_GATA_CIS: Attagene CIS-FACTORIAL HepG2 Assay for human GATA Binding Protein (AID 2282944). The note with it: HepG2 GATA cis-element reporter, Attagene multiplex mRNA; actives raise or lower the signal. The essentials:
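Endogenous transcription factor activity was captured through cis-promoter-driven reporters in transfected HepG2 cells. After 24 h exposure, reporter transcripts were quantified by RT-PCR with fluorescent capillary electrophoresis, and responses fitted both directions against DMSO.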

The nature of test [18]: ATG_GLI_CIS: Attagene CIS-FACTORIAL HepG2 Assay for human Zinc Finger Protein GLI1 (AID 2282945). Conditions: HepG2, Attagene cis-factorial reporter mRNA, GLI element; actives raise or lower the signal. Summed up:
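Transiently transfected HepG2 cells report endogenous transcription factor activity via cis-element-driven reporter units. After 24 h compound exposure, reporter mRNA was measured by RT-PCR with capillary electrophoresis; bidirectional fitting against DMSO baseline.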

For test [19], the target named is Hepatocyte nuclear factor 3-beta (Homo sapiens) (UniProt Q9Y261). Briefly: ATG_FoxA2_CIS: Attagene CIS-FACTORIAL HepG2 Assay for human Forkhead box A2 (FOXA2) (AID 2282942). Conditions: HepG2 cis-reporter transcription factor activity, 24 h; actives raise or lower the signal. The essentials:
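Cells: HepG2, transient multiplex reporter transfection. Exposure 24 h. Detection: reporter-specific RT-PCR, fluorescent labelling, restriction digest, capillary electrophoresis. Analysis: bidirectional curve fit, DMSO as negative control.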

As a reminder, the AC50 is the concentration at which the activity in the assay is half-maximal.

Sequence of Retinoic acid receptor alpha (Homo sapiens) (P10276 whole entry, looked up): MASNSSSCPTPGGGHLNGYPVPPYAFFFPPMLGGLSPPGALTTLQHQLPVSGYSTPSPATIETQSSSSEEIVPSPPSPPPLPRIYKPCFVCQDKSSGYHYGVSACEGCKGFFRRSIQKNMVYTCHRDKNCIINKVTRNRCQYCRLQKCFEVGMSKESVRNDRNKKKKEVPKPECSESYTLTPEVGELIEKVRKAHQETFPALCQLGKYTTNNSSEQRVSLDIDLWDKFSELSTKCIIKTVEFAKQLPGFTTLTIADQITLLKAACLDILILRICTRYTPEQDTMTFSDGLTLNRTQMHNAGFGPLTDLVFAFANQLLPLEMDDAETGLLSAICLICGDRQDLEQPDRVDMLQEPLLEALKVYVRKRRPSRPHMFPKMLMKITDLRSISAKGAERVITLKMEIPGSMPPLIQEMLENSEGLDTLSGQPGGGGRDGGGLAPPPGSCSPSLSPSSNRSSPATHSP
Sequence of CCAAT/enhancer-binding protein beta (Homo sapiens) (P17676 whole entry, looked up): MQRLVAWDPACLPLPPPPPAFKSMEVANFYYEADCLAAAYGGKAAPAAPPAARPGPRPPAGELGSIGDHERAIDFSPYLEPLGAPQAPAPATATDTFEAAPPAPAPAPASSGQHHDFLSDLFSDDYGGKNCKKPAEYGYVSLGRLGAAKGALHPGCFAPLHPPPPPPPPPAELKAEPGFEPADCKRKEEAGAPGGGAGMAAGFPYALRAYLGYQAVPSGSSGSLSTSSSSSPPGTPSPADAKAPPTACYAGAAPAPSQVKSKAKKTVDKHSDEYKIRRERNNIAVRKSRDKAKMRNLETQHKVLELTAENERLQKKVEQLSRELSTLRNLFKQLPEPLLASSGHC
Sequence of Hepatocyte nuclear factor 3-beta (Homo sapiens) (Q9Y261 whole entry, looked up): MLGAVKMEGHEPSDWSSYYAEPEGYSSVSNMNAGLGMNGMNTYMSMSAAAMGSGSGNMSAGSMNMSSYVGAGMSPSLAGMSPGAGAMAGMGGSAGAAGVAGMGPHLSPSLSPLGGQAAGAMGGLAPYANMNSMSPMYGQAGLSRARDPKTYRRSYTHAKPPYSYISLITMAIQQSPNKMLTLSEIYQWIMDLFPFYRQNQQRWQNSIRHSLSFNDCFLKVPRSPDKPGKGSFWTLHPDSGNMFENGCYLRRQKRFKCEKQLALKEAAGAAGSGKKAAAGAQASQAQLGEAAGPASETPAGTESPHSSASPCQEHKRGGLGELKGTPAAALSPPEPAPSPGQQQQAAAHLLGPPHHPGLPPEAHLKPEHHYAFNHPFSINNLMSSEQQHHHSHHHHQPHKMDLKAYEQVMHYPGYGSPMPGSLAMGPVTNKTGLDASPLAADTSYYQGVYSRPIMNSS
Sequence of Aryl hydrocarbon receptor (Homo sapiens) (P35869 whole entry, looked up): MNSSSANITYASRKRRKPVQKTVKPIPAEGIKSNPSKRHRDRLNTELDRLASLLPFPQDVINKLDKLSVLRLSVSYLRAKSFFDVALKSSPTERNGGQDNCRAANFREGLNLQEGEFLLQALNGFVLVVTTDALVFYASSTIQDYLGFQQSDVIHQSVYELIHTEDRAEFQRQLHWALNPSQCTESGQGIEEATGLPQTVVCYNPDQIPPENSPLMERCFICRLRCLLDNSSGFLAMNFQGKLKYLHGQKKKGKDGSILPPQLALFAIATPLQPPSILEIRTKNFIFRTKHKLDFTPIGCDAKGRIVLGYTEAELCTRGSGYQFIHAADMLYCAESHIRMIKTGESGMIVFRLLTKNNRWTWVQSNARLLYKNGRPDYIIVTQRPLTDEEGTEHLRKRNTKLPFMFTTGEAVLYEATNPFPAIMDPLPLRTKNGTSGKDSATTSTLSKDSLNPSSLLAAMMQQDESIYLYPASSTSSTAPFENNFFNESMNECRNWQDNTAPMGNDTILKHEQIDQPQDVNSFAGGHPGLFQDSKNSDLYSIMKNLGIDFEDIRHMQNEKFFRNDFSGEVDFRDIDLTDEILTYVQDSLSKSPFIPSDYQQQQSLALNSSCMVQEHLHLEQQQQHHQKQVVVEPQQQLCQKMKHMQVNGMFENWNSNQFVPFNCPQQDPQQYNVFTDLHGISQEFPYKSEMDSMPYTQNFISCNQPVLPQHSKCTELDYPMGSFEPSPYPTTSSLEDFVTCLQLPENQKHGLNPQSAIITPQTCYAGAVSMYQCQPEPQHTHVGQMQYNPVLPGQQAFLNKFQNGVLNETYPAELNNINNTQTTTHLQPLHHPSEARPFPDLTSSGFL
Sequence of Transcription factor E2F1 (Homo sapiens) (Q01094 whole entry, looked up): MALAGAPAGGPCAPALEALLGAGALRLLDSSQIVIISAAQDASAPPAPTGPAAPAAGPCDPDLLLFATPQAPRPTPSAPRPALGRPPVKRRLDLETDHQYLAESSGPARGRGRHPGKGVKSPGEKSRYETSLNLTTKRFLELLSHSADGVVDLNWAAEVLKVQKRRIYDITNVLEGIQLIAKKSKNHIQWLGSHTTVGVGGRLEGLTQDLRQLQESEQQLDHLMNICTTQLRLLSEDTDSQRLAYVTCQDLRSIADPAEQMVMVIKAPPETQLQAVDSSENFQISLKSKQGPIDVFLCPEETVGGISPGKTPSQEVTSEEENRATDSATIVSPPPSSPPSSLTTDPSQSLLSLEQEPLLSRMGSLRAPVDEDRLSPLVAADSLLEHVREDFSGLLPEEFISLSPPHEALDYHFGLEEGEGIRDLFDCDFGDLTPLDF

Take `OCCc1ccncc1`: the result in test [1], in [2], in test [3], in test [4], in test [5] and in test [6] was inactive. Also, the outcome in test [7], in test [8], in test [9], in test [10], in test [11] and in test [12] was inactive. The compound was called inactive in test [13], in test [14], in test [15], in test [16], in test [17] and in test [18].
On to `CC(C)c1ccc2c(c1)CC[C@H]1[C@](C)(CN)CCC[C@]21C`, for which the result in test [1], in [4], in test [6], in test [11], in test [13] and in test [14] was inactive. Besides, the compound was classed as inactive in [19], in [16] and in [18]. Also, the AC50 in test [2] was 5.78 µM (active); in test [3], 5.39 µM (active); in test [5], 5.99 µM (active); in test [7] it was 5.7 µM (active); in test [8], 6.12 µM (active); in test [9], 6.03 µM (active). Further, the values for the AC50 in [12] and in test [17] were 5.35 µM (active) and 5.79 µM (active), respectively.
With `C=CCOCC(O)CCl` (stereo not drawn), the result in [1], in test [2], in test [3], in test [4], in test [5] and in test [6] was inactive. The result in test [7], in test [9], in test [10], in [11], in test [12] and in test [13] was inactive. In addition, the compound was called inactive in test [14], in test [15], in test [19], in [16], in test [17] and in [18].
Regarding `C=C[Si](OC(C)=O)(OC(C)=O)OC(C)=O`, the result in test [1], in test [3], in test [4], in [5], in [6] and in test [8] was inactive. The call in test [9], in test [10], in test [11], in test [12], in test [13] and in test [14] was inactive. For the same compound, the result in test [15], in test [19], in [16], in test [17] and in test [18] was inactive.
For `O=C(Nc1cccc(C(F)(F)F)c1)c1cc(Br)cc(Br)c1O`, the outcome in test [1], in test [5], in [8], in test [9], in test [11] and in test [13] was inactive. Moreover, the compound was classed as inactive in test [14], in [19], in test [16] and in test [17]. For the same compound, the AC50 is 160 µM (active) in [2]; 5.76 µM (active) in test [6]; 1.08 µM (active) in test [7]; 77.6 µM (active) in test [10]; 25.5 µM (active) in [12]; 83 µM (active) in test [18].
On to `CCCCC/C=C\CCC=O`, for which the result in test [1], in test [2], in [3], in [4], in test [5] and in test [6] was inactive. For the same compound, the call in test [8], in test [9], in [10], in [11], in test [12] and in test [13] was inactive. Besides, the outcome in [14], in test [15], in [16], in test [17] and in [18] was inactive.
